The record followed here is PubChem BioAssay.

Calls of active or inactive are those of the source.

The target of one assay is Albumin (Bos taurus) (UniProt P02769). Put plainly: bovine serum albumin binders on microarray, profiling panel, artefact control for SMM control protein annotation, biochemical, small-molecule microarray, Alexa647 label, 635/667 nm fluorescence (AID 1118).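 Further: score merges 667 nm emission intensity and signal-to-noise per printed compound spot.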 As to conditions: BSA-A647 binding, fluorescence 635 nm, higher = more signal.
Assay [1] in a line: small-molecule microarray binders of probe aXIP, primary screen, biochemical, NeuroSMM set, 635/667 nm fluorescence (AID 1119).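 Further: probe is the protein aXip251-270 applied at 1 µg/mL to compound-printed slides; binding of probe to printed compounds measured as 667 nm fluorescence plus signal to noise.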 The settings on record: higher = more signal, called active from +8 up or from −8 down.
A short description of assay [2]: small-molecule binders of probe aNOTCH3, primary screen, biochemical, small-molecule microarray, 635/667 nm fluorescence (AID 1120).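 Further: probe is a biotin-tagged antibody raised against NOTCH3 rather than NOTCH3 protein; score merges spot fluorescence near 667 nm with spot signal to noise.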 As to conditions: higher = more signal.
Assay [3] in a line: small-molecule binders of probe aNOTCH2, primary screen, biochemical, small-molecule microarray, 635/667 nm fluorescence (AID 1121).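 Further: score merges feature fluorescence read at 667 nm with its signal to noise.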 As to conditions: higher = more signal.
Assay [4] addresses Carbonic anhydrase 2 (Homo sapiens) (UniProt P00918). Description: CAII small-molecule binders, profiling panel, biochemical, small-molecule microarray, Alexa647-labelled CAII (AID 1122). As to conditions: CAII-A647 binding fluorescence, higher = more signal.
The nature of assay [5]: COS7 lysate on small-molecule microarray, probe aHis, 635 nm (AID 1123).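 Further: z-score combines 667nm fluorescence intensity with signal-to-noise per printed compound spot.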 The settings on record: COS7 cell lysate, fluorescence, higher = more signal.
Assay [6] can be described thus: compound binding in COS7 lysate, probe aLAP1, primary screen, cell lysate, small-molecule microarray (AID 1124).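 Further: lysate comes from COS7 cells expressing LAP1 and is applied at 0.3 µg/mL; score merges spot fluorescence near 667 nm with signal-to-noise over triplicate slides.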 The settings on record: probe aLAP1, fluorescence, higher = more signal.
Another assay relates to Sam68 (KHDRBS1). Put plainly: Sam68 small-molecule binders, primary screen, biochemical, small-molecule microarray, 635 nm fluorescence (AID 1125).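 Further: score merges 667 nm channel intensity with signal to noise over triplicate slides.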 As to conditions: small-molecule microarray binding, higher = more signal.
The subject of assay [7] is Chordin-like protein 2 (CHRDL2). Description: CHRDL2 small-molecule binders, primary screen, biochemical, small-molecule microarray, 635 nm fluorescence (AID 1126).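 Further: printed compound slides probed with Chrdl2 protein at 4 µg/mL for 1 h at 4 C; score merges 667 nm emission intensity with signal to noise over three replicate slides.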 The settings on record: small-molecule microarray binding, fluorescence 635 nm; higher = more signal.
The target of assay [8] is Concanavalin-A (Canavalia ensiformis) (UniProt P02866). Description: ConA small-molecule binders, primary screen, artefact control for SMM control protein annotation, biochemical, small-molecule microarray, Alexa647 label, 635 nm (AID 1127).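 Further: z combines 667 nm emission intensity with signal-to-noise across three replicate slides.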 The settings on record: ConA-A647 binding fluorescence, higher = more signal.
The nature of assay [9]: anti-His antibody binders, primary screen, artefact control for SMM control protein annotation, biochemical, small-molecule microarray, 635 nm fluorescence (AID 1128).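 Further: score merges feature fluorescence with signal-to-noise for each printed compound spot.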 As to conditions: anti-His Alexa647 antibody binding, higher = more signal.
The subject of assay [10] is Human papillomavirus type 1a E7 protein (residues 1-88). Put plainly: HPV1a E7 small-molecule binders, primary screen, biochemical, small-molecule microarray, residues 1-88, 635 nm (AID 1129). As to conditions: small-molecule microarray binding, fluorescence 635 nm; higher = more signal.
Assay [11] concerns the target Focal adhesion kinase 1 (Homo sapiens) (UniProt Q05397). Description: small-molecule microarray binders of FAK, primary screen, biochemical, 635/667 nm fluorescence, BSA, DTT (AID 1130).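 Further: composite of spot emission at 667 nm and signal to noise over triplicate slides.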 The settings on record: PTK2 binding, 635 nm fluorescence, higher = more signal.
The test system of assay [12] is Fibrinogen (Alexa647-labelled). Description: fibrinogen binders on compound microarrays, profiling panel, artefact control for SMM control-protein annotation, biochemical, small-molecule microarray, 635/667 nm fluorescence (AID 1131).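 Further: z-score merges 667 nm fluorescence with per-spot signal-to-noise over triplicate slides.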 As to conditions: fibrinogen-A647 binding fluorescence, higher = more signal.
The target in assay [13] is Follistatin (Homo sapiens) (UniProt P19883). Description: follistatin binders on small-molecule microarrays, primary screen, biochemical, small-molecule microarray, 635/667 nm fluorescence (AID 1132). As to conditions: FST binding, 635 nm fluorescence, higher = more signal.
The target in assay [14] is Fibroblast growth factor 2 (Homo sapiens) (UniProt P09038). Put plainly: FGF2 binders on small-molecule microarrays, primary screen, biochemical, small-molecule microarray, 635/667 nm fluorescence (AID 1133). As to conditions: small-molecule microarray binding, FGF2, fluorescence 635/667; higher = more signal.
The nature of assay [15]: mitochondrial membrane potential change in A549 cells, profiling panel, cell-based, JC-1 fluorescence, basal, 24 h, 100 nL (AID 1138).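 Further: A549 lung adenocarcinoma cells under basal conditions with no added stimulus; test concentration not given here.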 The settings on record: higher = more signal.
The test system of a further assay is Lefty1. Put plainly: Lefty1 binders on small-molecule microarrays, primary screen, biochemical, small-molecule microarray, 635/667 nm fluorescence (AID 1139). As to conditions: small-molecule microarray binding, fluorescence 635/667; higher = more signal.
The test system of assay [16] is wheat germ agglutinin (Triticum aestivum), Alexa647-labelled. Description: wheat germ agglutinin binders on compound microarrays, profiling panel, artefact control for SMM control-protein annotation, biochemical, small-molecule microarray, 635/667 nm fluorescence (AID 1140).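 Further: score merges 667 nm feature emission with signal to noise over triplicate slides.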 As to conditions: WGA-A647 binding, 635 nm fluorescence, higher = more signal.
Assay [17] addresses Luciferin 4-monooxygenase (Photinus pyralis) (UniProt P08659). Description: firefly luciferase enzyme inhibitors, primary screen, biochemical, luminescence, purified enzyme, 2006 set (AID 1141).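 Further: cell-free assay with purified firefly luciferase at 100 ng per well in PBS; test concentration not given here.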 As to conditions: SteadyGlo luminescence, 30 min, higher = more signal, called active from +8 up or from −8 down.

Chain of Follistatin (Homo sapiens) (P19883 whole entry, looked up): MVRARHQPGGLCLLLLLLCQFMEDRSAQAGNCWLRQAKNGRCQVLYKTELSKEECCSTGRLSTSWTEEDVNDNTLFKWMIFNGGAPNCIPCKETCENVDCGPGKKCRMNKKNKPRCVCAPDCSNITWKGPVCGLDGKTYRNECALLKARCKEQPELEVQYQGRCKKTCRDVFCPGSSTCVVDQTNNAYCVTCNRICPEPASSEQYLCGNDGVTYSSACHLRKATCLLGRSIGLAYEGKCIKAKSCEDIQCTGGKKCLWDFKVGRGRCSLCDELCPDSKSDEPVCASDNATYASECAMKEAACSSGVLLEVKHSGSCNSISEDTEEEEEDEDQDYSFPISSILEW
Chain of Fibroblast growth factor 2 (Homo sapiens) (P09038 whole entry, looked up): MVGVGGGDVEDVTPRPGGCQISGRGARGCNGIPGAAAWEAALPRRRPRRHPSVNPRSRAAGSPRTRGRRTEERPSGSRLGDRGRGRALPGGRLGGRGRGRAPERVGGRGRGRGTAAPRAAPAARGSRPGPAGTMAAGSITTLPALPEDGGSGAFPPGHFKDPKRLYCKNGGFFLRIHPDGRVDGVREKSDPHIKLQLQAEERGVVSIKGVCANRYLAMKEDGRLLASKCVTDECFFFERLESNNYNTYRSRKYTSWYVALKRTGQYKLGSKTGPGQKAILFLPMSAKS
Chain of Albumin (Bos taurus) (P02769 whole entry, looked up): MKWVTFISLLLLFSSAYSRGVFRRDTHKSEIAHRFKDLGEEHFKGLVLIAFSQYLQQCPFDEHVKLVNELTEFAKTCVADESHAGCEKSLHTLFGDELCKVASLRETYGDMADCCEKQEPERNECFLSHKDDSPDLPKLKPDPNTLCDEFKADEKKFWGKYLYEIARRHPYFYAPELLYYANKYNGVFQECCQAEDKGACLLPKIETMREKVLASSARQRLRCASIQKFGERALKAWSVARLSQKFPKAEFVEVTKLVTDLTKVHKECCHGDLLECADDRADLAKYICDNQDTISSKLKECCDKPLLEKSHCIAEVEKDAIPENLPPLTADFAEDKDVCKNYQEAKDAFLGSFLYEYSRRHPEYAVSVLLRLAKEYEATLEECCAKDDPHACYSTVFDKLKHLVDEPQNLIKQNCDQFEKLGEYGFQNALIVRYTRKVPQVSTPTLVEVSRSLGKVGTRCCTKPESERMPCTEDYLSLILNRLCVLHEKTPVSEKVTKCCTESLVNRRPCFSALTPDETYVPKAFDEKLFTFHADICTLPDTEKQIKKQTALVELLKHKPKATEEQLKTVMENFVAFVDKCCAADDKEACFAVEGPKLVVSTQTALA
Chain of Luciferin 4-monooxygenase (Photinus pyralis) (P08659 whole entry, looked up): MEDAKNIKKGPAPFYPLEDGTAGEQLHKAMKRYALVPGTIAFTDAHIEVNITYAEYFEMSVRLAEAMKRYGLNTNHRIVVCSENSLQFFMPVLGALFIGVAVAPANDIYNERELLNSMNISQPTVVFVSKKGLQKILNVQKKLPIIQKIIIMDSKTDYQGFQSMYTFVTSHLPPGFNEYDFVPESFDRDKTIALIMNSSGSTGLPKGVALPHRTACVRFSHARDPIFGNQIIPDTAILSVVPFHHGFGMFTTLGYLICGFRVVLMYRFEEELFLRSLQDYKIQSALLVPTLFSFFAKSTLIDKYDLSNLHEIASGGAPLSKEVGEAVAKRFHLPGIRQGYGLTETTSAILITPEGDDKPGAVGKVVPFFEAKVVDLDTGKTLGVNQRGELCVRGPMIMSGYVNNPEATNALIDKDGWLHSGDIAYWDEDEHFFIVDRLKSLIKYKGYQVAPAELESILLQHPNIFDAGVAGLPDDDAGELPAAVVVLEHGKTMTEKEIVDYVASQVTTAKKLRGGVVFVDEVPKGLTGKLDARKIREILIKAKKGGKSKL
Chain of Concanavalin-A (Canavalia ensiformis) (P02866 whole entry, looked up): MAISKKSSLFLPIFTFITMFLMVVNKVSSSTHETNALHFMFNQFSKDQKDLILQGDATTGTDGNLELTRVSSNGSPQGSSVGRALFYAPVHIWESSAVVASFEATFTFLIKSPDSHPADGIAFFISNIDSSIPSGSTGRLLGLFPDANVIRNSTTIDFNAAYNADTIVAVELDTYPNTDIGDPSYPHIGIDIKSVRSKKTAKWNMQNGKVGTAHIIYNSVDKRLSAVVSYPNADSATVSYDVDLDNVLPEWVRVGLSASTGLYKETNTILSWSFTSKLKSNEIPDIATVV
Chain of Focal adhesion kinase 1 (Homo sapiens) (Q05397 whole entry, looked up): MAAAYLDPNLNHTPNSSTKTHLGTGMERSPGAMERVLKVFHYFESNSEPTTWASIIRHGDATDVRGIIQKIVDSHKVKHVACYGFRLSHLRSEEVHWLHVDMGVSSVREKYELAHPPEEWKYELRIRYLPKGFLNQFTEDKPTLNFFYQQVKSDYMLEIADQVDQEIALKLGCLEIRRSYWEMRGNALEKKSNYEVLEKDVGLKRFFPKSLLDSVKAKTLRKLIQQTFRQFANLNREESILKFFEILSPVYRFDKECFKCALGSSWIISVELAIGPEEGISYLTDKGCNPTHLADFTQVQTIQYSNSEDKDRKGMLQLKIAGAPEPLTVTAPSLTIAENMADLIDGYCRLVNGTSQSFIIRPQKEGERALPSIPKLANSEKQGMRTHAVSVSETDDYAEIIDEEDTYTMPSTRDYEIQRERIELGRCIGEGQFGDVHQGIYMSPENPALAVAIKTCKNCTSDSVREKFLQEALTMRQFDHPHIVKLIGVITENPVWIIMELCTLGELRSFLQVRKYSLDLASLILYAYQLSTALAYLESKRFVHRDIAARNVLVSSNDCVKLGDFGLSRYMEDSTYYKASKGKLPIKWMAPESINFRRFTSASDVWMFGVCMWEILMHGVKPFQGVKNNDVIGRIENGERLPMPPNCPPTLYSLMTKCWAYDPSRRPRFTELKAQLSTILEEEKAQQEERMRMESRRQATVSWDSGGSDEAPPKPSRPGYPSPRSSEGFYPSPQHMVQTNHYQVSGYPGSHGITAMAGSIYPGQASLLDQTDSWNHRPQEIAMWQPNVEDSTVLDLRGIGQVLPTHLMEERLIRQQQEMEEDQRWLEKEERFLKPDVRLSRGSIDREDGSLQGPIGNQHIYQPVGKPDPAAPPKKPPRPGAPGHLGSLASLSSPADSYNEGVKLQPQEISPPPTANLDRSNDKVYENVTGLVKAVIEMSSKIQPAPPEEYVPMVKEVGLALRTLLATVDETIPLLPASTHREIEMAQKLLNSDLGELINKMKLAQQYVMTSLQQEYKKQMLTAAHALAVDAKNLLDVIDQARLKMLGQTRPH

As to `COCCOC(=O)N1C(=O)[C@@]2(c3ccccc31)[C@H](C(=O)N1CCc3cc(OC)c(OC)cc3C1)[C@H]1C(=O)O[C@H](c3ccccc3)[C@H](c3ccccc3)N1[C@@H]2c1ccccc1OCCO`, the composite z-score in the assay with Albumin (Bos taurus) was 0.484; in [2] it was 0.0556; in assay [3], -0.0607; in assay [4], 0.441; in assay [5] it was 1.24; in [6], 0.0221. For the same molecule, the composite z-score in the assay with Sam68 (KHDRBS1) was 1.3; in assay [7] it was 0.107; in assay [8], 1.17; in [9] it was 1.86; in assay [10], 1.18; in assay [11], 0.989. For the same molecule, the composite z-score in assay [12] stood at 0.938; in assay [13], 1.13; in assay [14], 0.349; in the assay on Lefty1, 0.762; in assay [16], 1.02. Further, in [1], the composite Z-score was 0.497 (inactive). In addition, the z-score was 0.679 in assay [15] and -1.69 (inactive) in [17].

Turning to `COCCOC(=O)N1C(=O)[C@@]2(c3cc(C#CCNC(N)=O)ccc31)[C@H](C(=O)N1CCCCCCC1)[C@H]1C(=O)O[C@H](c3ccccc3)[C@H](c3ccccc3)N1[C@@H]2c1ccccc1OCCO`, the composite z-score in the assay with Albumin (Bos taurus) amounted to 0.328; in assay [2], 0.555; in [3], 0.0231; in [4], 0.171; in assay [5] it was 0.963; in assay [6] it was 0.417. For the same molecule, the composite z-score amounted to 1.14 with Sam68 (KHDRBS1); 0.573 in assay [7]; 1.08 in [8]; 0.455 in [9]; 1.14 in assay [10]; 0.784 in assay [11]. Moreover, the composite z-score turned out to be 0.47 in assay [12]; 1.33 in [13]; 0.385 in [14]; 1.21 in the assay on Lefty1; 0.835 in assay [16]. For the same molecule, the composite Z-score in assay [1] was 1.01 (inactive). Also, the z-score in [15] was -0.751; in [17], -0.201 (inactive).

With `COCCOC(=O)N1C(=O)[C@@]2(c3cc(C#CCC(C(=O)OC)C(=O)OC)ccc31)[C@H](c1ccccc1OCCO)N1[C@H](c3ccccc3)[C@H](c3ccccc3)OC(=O)[C@H]1[C@@H]2C(=O)N1CCCCCCC1`, the composite z-score with Albumin (Bos taurus) was -0.0742; in assay [2], 1.23; in assay [3], 0.36; in [4] it was 0.488; in assay [5], 2.18; in assay [6], 0.385. In addition, the composite z-score stood at 1.32 in the assay with Sam68 (KHDRBS1); 1.27 in assay [7]; 1.02 in assay [8]; 1.75 in assay [9]; 1.18 in assay [10]; 0.384 in [11]. The composite z-score is 0.744 in assay [12]; 1.51 in [13]; 1.05 in assay [14]; 1.55 with Lefty1; 0.529 in assay [16]. Besides, the composite Z-score in assay [1] is 2.67 (inactive). Also, the z-score was -0.729 in assay [15] and 0.406 (inactive) in assay [17].

In the case of `CO[C@@H]1COC(=O)[C@@H]2CCCN2C(=O)CC=C[C@@H](C)[C@H](OC)COC(=O)[C@@H]2CCCN2C(=O)CC=C[C@H]1C`, the composite z-score was -1.36 with Albumin (Bos taurus); -0.0699 in [2]; -0.141 in [3]; -0.439 in assay [4]; -0.422 in [5]; 0.169 in assay [6]. The composite z-score is -0.149 in the assay with Sam68 (KHDRBS1); 1.36 in assay [7]; -0.512 in assay [8]; -0.775 in assay [9]; -1.7 in assay [10]; -0.191 in assay [11]. For the same molecule, the composite z-score is -1.15 in assay [12]; 1.34 in [13]; 1.58 in assay [14]; 1.31 in the assay with Lefty1; -0.949 in [16]. For the same molecule, the composite Z-score in [1] was -0.286 (inactive). Further, the z-score in [15] was 1.01; in assay [17] it was -1.44 (inactive).

For `[N-]=[N+]=NCc1ccccc1[C@H]1OC(c2ccc(OCCCO)cc2)=N[C@@]1(Cc1ccccc1N=[N+]=[N-])C(=O)NCc1ccccc1`, the composite z-score with Albumin (Bos taurus) was 0.763; in assay [2] it was 0.286; in assay [3] it was 0.0243; in [4] it was 0.579; in assay [5], 1.65; in [6], 0.174. For the same molecule, the composite z-score in the assay with Sam68 (KHDRBS1) is 1.31; in [7], -0.633; in [8] it was 1.12; in [9], 0.859; in [10], 1.18; in assay [11], 0.636. Further, the composite z-score in [12] was determined as 0.82; in assay [13] it was 1.03; in assay [14] it was 0.299; with Lefty1, 0.0912; in [16], 1. The composite Z-score in [1] was 0.945 (inactive). Moreover, the z-score in assay [15] was 0.623; in assay [17], -1.17 (inactive).
